In ChEMBL document CHEMBL1157539, “Thousands of chemical starting points for antimalarial lead identification” (Nature, 2010):

Legend:
Assay type in all cases: functional
Plasmodium falciparum [1] = assay: GSK_TCMDC: Inhibition of Plasmodium falciparum 3D7 in whole red blood cells, using parasite LDH activity as an index of growth. Test compounds present at 2uM
Plasmodium falciparum [2] = assay: GSK_TCMDC: Inhibition of Plasmodium falciparum Dd2 in whole red blood cells, using parasite LDH activity as an index of growth. Test compounds present at 2uM
HepG2 = assay: GSK_TCMDC: Percent inhibition of human HepG2 cell line. Test compounds present at 10uM.

Row | SMILES | Inhibition (Plasmodium falciparum [1]) [%] | Inhibition (Plasmodium falciparum [2]) [%] | Inhibition (HepG2) [%]
1 | CC(C)(C)CCN1CCC(CNC(=O)c2cc(-c3cccc(C(F)(F)F)c3)cs2)C1.O=C(O)C(F)(F)F (centres undefined) | 93 | 13 | 47
2 | Cl.O=C1CSc2ccc(CNC3CCN(CCc4c(Cl)cnc5ccc(Cl)cc45)CC3)nc2N1 | 100 | 92 | 25
3 | CCOC(=O)c1ccc(NC(=O)Nc2cccc(-c3cccc(-c4nc5ccccc5[nH]4)c3)c2)cc1 | 100 | 99 | 76
4 | COc1ccc(NC(=O)c2ccc3cc4ccccc4cc3c2)cc1N1CCN(C)CC1 | 86 | 29 | 38
5 | Cc1ccc(F)cc1-c1cc(N2CCCN(C(=O)c3ccc(Br)o3)CC2)ncn1 | 94 | 91 | 0
6 | COc1c(C2=CCN(CCCCNC(=O)c3ccc(-c4ccc(C#N)cc4)cc3)CC2)c(C)cc2c1C(C)(C)CCC2(C)C | 92 | 88 | 18
7 | Cc1[nH]c(C)c(-c2ccc(CCc3ccc(F)cc3F)cc2)c(=O)c1Cl | 98 | 97 | 5
8 | CCCCCCCN1CC[C@@H](CCC(O)c2ccnc3ccc(OC)cc23)[C@@H](CC)C1 (some centres undefined) | 97 | 93 | 34
9 | COc1cc(OC)cc(C(=O)Nc2nc(-c3ccccn3)cs2)c1 | 97 | 72 | 47
10 | Cc1cc(N[C@@H](CC(C)C)C(=O)NCCc2ccccc2)nc(NCc2ccccc2C)n1.O=C(O)C(F)(F)F | 93 | 74 | 17
11 | CCN(CC)CCNC(=O)c1ccc(Nc2ncc([N+](=O)[O-])c(Nc3ccccc3OC)n2)cc1.Cl | 97 | 58 | 59
12 | C[C@H](NC(=O)[C@H](CCCCNC(=O)OC(C)(C)C)NC(=O)OC(C)(C)c1ccc(-c2ccccc2)cc1)C(=O)OCc1ccccc1 | 97 | 1 | 4
13 | CC(C)Cn1c(Sc2ccc(C#N)c([N+](=O)[O-])c2)nnc1-c1ccccc1 | 83 | 12 | 17
14 | CCN(CC)CCCNc1nccc(N(C)c2ccc(NC(=O)Nc3cc(C(F)(F)F)ccc3F)cc2)n1.O=C(O)C(F)(F)F | 94 | 19 | 96
15 | Cc1cccc2nc(-c3cccc(-c4cccc(NC(=O)CCc5c[nH]cn5)c4)c3)[nH]c12 | 100 | 86 | 16
16 | CN1CCN(c2ccnc3ccc(NC(=O)Nc4ccc(-c5ccncc5)c5ccccc45)cc23)CC1 | 100 | 84 | 76
17 | CN1CC[C@@H](Oc2cc(C(=O)NCc3ccc(Cl)c(Cl)c3)ccc2C(F)(F)F)C1.Cl | 88 | 4 | 8
18 | Cc1ccc(C2CC(=O)CC(c3ccccn3)C2[N+](=O)[O-])cc1 (centres undefined) | 97 | 2 | 5
19 | Cc1nnnn1-c1ccc(C(=O)N2CCC3(CC2)CN(Cc2ccc(Cl)c(Cl)c2)C(=O)O3)cc1 | 100 | 99 | 2
20 | COc1ccc(CN2CCN(C(=O)c3cccs3)CC2)c(O)c1 | 97 | 2 | 7
21 | Cc1c(C(=O)N2CCc3cc4nccc(N5CCN6CCC[C@H]6C5)c4cc32)cnn1-c1ccc(C#N)cc1.Cl | 90 | 27 | 0

Row | SMILES | Inhibition (Plasmodium falciparum [1]) [%] | Inhibition (Plasmodium falciparum [2]) [%] | Inhibition (HepG2) [%]
22 | O=C(Cc1ccc(-n2cnnn2)cc1)N(Cc1cncn1Cc1cccc(C(F)(F)F)c1)CC1CC1 | 86 | 0 | 0
23 | Cc1cccc(-c2ccc(NC(=O)C3CCN(Cc4cccc(O)c4)CC3)cc2)c1 | 92 | 64 | 21
24 | CNC(=O)c1cnc(Nc2ccc(OCC(O)CN(C)C)cc2)nc1Nc1cccc(OC)c1.O=C(O)C(F)(F)F (centres undefined) | 100 | 97 | 31
25 | Clc1ccc(Cn2nc(Br)nc2Br)c(Cl)c1 | 96 | 96 | 4
26 | O=C1SC(=Cc2ccc(O)c(O)c2)C(=O)N1c1ccccc1 | 91 | 17 | 12
27 | Cl.O=C(c1ccc(-c2ccc(Cl)cc2)o1)N1CCc2cc3nccc(N4CCN5CCC[C@H]5C4)c3cc21 | 100 | 86 | 1
28 | CN(Cc1ccc(NC(=O)NC2CCN(C(=O)/C=C/c3ccc(Cl)c(Cl)c3)CC2)cc1)C1CCOCC1 | 96 | 14 | 9
29 | CN(C)CCNc1cc(-c2cccnc2)nc(-c2ccncc2)n1 | 100 | 98 | 33
30 | COc1ccc(NC(=O)Nc2nc3ccccc3s2)cc1N1CCN(C)CC1 | 95 | 22 | 6
31 | Nc1cc(-c2ccc(-c3cccs3)s2)nc2ccccc12 | 100 | 50 | 32
32 | Oc1ccc(Cl)cc1-c1cc(C(F)(F)F)nc(-c2ccccc2)n1 | 99 | 92 | 20
33 | COc1ccc2c(NN=CC=Cc3ccccc3)ccnc2c1 | 100 | 100 | 9
34 | CN1CCN(CC(=O)Nc2ccc(-c3ccc(-c4nc5ccccc5[nH]4)s3)cc2)CC1 | 100 | 49 | 12
35 | O=C(c1cc2ccccc2o1)N1CCc2cc3nccc(N4CCN5CCC[C@H]5C4)c3cc21 | 99 | 100 | 62
36 | OC(CNCc1ccccc1OCc1ccccc1)c1cc(Br)cs1 (centres undefined) | 97 | 88 | 16
37 | NC(=O)c1cccc(CNC(=O)NC[C@H]2CN(Cc3ccc(Cl)c(Cl)c3)CCO2)c1 | 98 | 65 | 0
38 | CCc1ccc(CN2CCC(NC(=O)c3cc(-c4ccc(N(C)C)cc4)cs3)C2)cc1.O=C(O)C(F)(F)F (centres undefined) | 90 | 7 | 29
39 | COc1cccc(-c2[nH]c3ccccc3c2CN2CCC(c3c(C)cccc3C)CC2)c1 | 99 | 24 | 32
40 | N=C(N)NCCCCN(Cc1ccccc1)c1ccccc1 | 100 | 98 | 0
41 | COc1cc(OC)cc(-c2nn(-c3ccc([N+](=O)[O-])cc3C#N)c(=S)n2CC2CCCO2)c1 (centres undefined) | 98 | 75 | 9
42 | O=C(Nc1cccc(C(F)(F)F)c1)Nc1ccc2nonc2c1 | 98 | 76 | 0

Row | SMILES | Inhibition (Plasmodium falciparum [1]) [%] | Inhibition (Plasmodium falciparum [2]) [%] | Inhibition (HepG2) [%]
43 | O=C(NCCCCN1CCC(c2ccc3c(c2OCC(O)c2ccc(Cl)cc2)CCCC3)CC1)c1ccc(-c2ccc(C(F)(F)F)cc2)cc1 (centres undefined) | 89 | 67 | 100
44 | C=CCOc1ccc2ccccc2c1CNCCCCCCNCc1c(OCC=C)ccc2ccccc12.CS(=O)(=O)O | 100 | 98 | 99
45 | CCN1CCN(c2cc(C)c3cc(NC(=O)c4cncc(Br)c4)ccc3n2)CC1 | 97 | 63 | 3
46 | O=C(O)C(F)(F)F.c1ccc2[nH]c(-c3ccc(-c4ccc(CN5CCN(CCN6CCOCC6)CC5)cc4)cc3)nc2c1 | 98 | 99 | 43
47 | Cc1nc2nc(N)nc(N)c2c(C)c1Cc1ccccc1Cl.Cl | 93 | 0 | 63
48 | CCOC(=O)c1ccc2[nH]c(-c3ccc(C(=O)NCc4ccc(C(C)(C)C)cc4)cc3)nc2c1 | 94 | 34 | 0
49 | CCOC(=O)c1nc(-c2cccnc2)[nH]c1NC(=S)NCc1ccccc1 | 100 | 100 | 10
50 | COc1ccc(C(=O)Cn2nc(-c3ccc(Cl)cc3)ccc2=O)c(OC)c1 | 93 | 70 | 0
51 | Cc1nc2c(c(C)nn2C(C)(C)C)c(C)c1CCC(=O)Nc1ccc(CN2CCCC2)cc1 | 89 | 5 | 1
52 | O=C(CCC1CCCC1)N(Cc1ccc(-c2ccc(CNCCc3ccccc3)cc2)cc1)C1CCCNC1.O=C(O)C(F)(F)F (centres undefined) | 90 | 71 | 99
53 | Cc1cccc(Cl)c1Nc1nnc(-c2cccc(C(=O)NC[C@@H]3CC[C@H]4C[C@@H]3C4(C)C)c2)o1 | 85 | 69 | 2
54 | c1ccc(-c2nnc(-c3ccccn3)nc2NC2CCCCC2)cc1 | 97 | 80 | 74
55 | COc1ccc2nc3cc(Cl)ccc3c(N)c2c1.Cl | 100 | 100 | 100
56 | COc1cc(C)nc2ccc(NC(=O)Nc3ccc([N+](=O)[O-])cc3C)cc12 | 90 | 52 | 10
57 | CC(=O)Nc1ncc(C(=O)Nc2ccc(-c3cccc(-c4nc5cc(F)ccc5[nH]4)c3)cc2)s1 | 100 | 85 | 47
58 | Cc1nn(-c2ccccc2)nc1C(=O)N(Cc1ccc(-c2ccc(CNCCc3ccc(S(C)(=O)=O)cc3)cn2)cc1)C(C)CN(C)C.O=C(O)C(F)(F)F (centres undefined) | 100 | 87 | 25
59 | Cc1nc(-c2nc(NCc3ccc4c(c3)OCO4)ncc2-c2ccsc2)sc1C | 97 | 77 | 7
60 | CNC(=O)CC(=O)NCCc1ccc(Cl)cc1 | 99 | 1 | 0
61 | NC(Cc1cccc(I)c1)C(=O)NCC1CCCO1.O=C(O)C(F)(F)F (centres undefined) | 98 | 50 | 52
62 | O=C(/C=C/c1cccc(Cl)c1)N1CCC(C(O)CN2CCC3(CC2)CN(C(=O)/C=C/c2cccc(Cl)c2)c2ccccc23)CC1 (centres undefined) | 91 | 38 | 34
63 | CCn1ncc(Cl)c1CN(C)S(=O)(=O)c1ccc(Br)cc1 | 90 | 70 | 9
